The values that follow come from PubChem BioAssay AID757 (NMMLSC, 2007).

Screen size: about 190,000 compounds; about 520 (0.27%) were called active. Roughly 2% stayed inconclusive and do not appear here. This excerpt belongs to a sample that is enriched for actives. A number with no mark means an inactive call.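 Rule for the calls: active = GTP binding activity at least 20 points away from the 100% control level, either lower or higher; inconclusive = compound flagged as likely green fluorescent, judged across all proteins; inactive = the rest.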

This experiment has as its target Ras-related C3 botulinum toxin substrate 1 (Homo sapiens) (UniProt P63000). The experiment in a line: wildtype Rac1 GTP binding modulators, primary screen, biochemical, GST-Rac1 beads, flow cytometry, multiplex (AID 757). To be noted: fluorescent GTP binding, at 10 µM, actives lie on both sides, 0 = cold GTP competed, 100 = untreated.
`COc1cc(CNC2CCCC2)c(Br)cc1OCc1ccccc1`: the GTP binding activity (% of control) is 96%.

On to `COc1ccc(OC)c(NC(=O)CN(Cc2ccc(Cl)cc2)S(C)(=O)=O)c1`, for which the GTP binding activity (% of control) is 97%.

As for `O=C(NCc1ccco1)c1nn2cccnc2c1Cl`, the GTP binding activity (% of control) is 99%.

For the molecule `N/C(=N\OC(=O)c1ccc2c(c1)OCO2)c1ccc(Br)cc1`, the GTP binding activity (% of control) was 94%.

Regarding `N#Cc1ccc(CSc2nnc3ccccn23)cc1`, the GTP binding activity (% of control) was 104%.

On to `COC(=O)CC1=NN(c2ccccc2)C(=O)C1`, for which the GTP binding activity (% of control) is 101%.

Turning to `Nc1[nH]c(=S)nc2nc(-c3ccccc3)c(-c3ccccc3)nc12`, the GTP binding activity (% of control) is 79% (active).

With `CCOC(=O)c1ccc(NNC(C)=O)c([N+](=O)[O-])c1`, the GTP binding activity (% of control) is 99%.

On to `Cc1cc(C)cc(C(=O)NCC(=O)OCC(=O)N2CCCCC2)c1`, for which the GTP binding activity (% of control) was 99%.

For the molecule `Cc1cccc(NC(=S)NC23CN4CN(CN(C4)C2)C3)c1`, the GTP binding activity (% of control) was 99%.

In the case of `O=C(CC1CCCCC1)NCc1ccc(F)cc1`, the GTP binding activity (% of control) was 100%.

Regarding `CCOc1cc(C2C(C(=O)OC(C)C)=C(C)NC3=C2C(=O)CCC3)cc([N+](=O)[O-])c1O` (centres undefined), the GTP binding activity (% of control) is 98%.

For `CCOC(=O)c1sc(NC(=O)c2cc(S(=O)(=O)N3CCOCC3)ccc2C)nc1C`, the GTP binding activity (% of control) is 102%.

For `CS(=O)(=O)N(CC(=O)N1CCCC1)Cc1ccccc1`, the GTP binding activity (% of control) was 106%.

In the case of `O=C(NNC(=S)Nc1ccccc1)c1cccc(S(=O)(=O)N2CCOCC2)c1`, the GTP binding activity (% of control) is 96%.

For `COc1ccccc1NC(=O)CCSc1nnc(-c2ccc(O)cc2)o1`, the GTP binding activity (% of control) is 95%.

Regarding `Cc1ccc(Cl)cc1NC(=O)c1ccccn1`, the GTP binding activity (% of control) is 90%.

With `O=C(NCCCN1CCOCC1)c1ccccc1NS(=O)(=O)c1ccc(Br)cc1`, the GTP binding activity (% of control) is 100%.

Regarding `CCn1ccnc1CN(C)Cc1nc(-c2ccc3c(c2)OCO3)no1`, the GTP binding activity (% of control) is 99%.

Regarding `CCCCCc1nnc(NC(=O)c2ccc(=O)n(C)n2)s1`, the GTP binding activity (% of control) is 101%.

Consider `CCOc1ccc(CN2CCN(Cc3ccon3)CC2CCO)cc1` (centres undefined), for which the GTP binding activity (% of control) is 99%.

Turning to `Cc1c(CN2CCCCC2)c(O)n(CCO)c(=O)c1C#N`, the GTP binding activity (% of control) is 94%.

As for `CCc1ccccc1NC(=O)CN(c1ccc(OC)cc1OC)S(=O)(=O)c1ccccc1[N+](=O)[O-]`, the GTP binding activity (% of control) was 100%.

In the case of `O=S(=O)(NCc1ccccc1)c1ccc(S(=O)(=O)N2CCCC2)cc1`, the GTP binding activity (% of control) was 102%.

For the molecule `Oc1ccccc1C=NC1CCCCC1N=Cc1ccccc1O` (centres undefined), the GTP binding activity (% of control) is 100%.

`COCCN1C(=O)c2oc3c(C)cc(C)cc3c(=O)c2C1c1cccc(O)c1` (centres undefined): the GTP binding activity (% of control) is 104%.

In the case of `Cc1cc(C)c2c(NC(=O)C3CC3)nn(C)c2n1`, the GTP binding activity (% of control) is 98%.

Turning to `CCc1ccc(C(=O)OCC(=O)NCC(F)(F)F)cc1`, the GTP binding activity (% of control) is 98%.

Turning to `Cc1ccc(CSc2nc3[nH]ncc3c(=O)[nH]2)cc1`, the GTP binding activity (% of control) was 77% (active).

Consider `O=S(=O)(Nc1ccccn1)c1cccc(S(=O)(=O)c2ccc(Cl)cc2)c1`, for which the GTP binding activity (% of control) was 97%.

Regarding `O=C(O)CC(SCC(=O)Nc1ccc(Br)cc1)C(=O)O` (centres undefined), the GTP binding activity (% of control) was 96%.

Consider `CN(C)S(=O)(=O)c1ccc(NC(=O)N2CCOCC2)cc1`, for which the GTP binding activity (% of control) was 100%.

`O=C(NCC(=O)N(CC1CCCO1)C(C(=O)NC1CCCCC1)c1ccccc1)c1ccco1` (centres undefined): the GTP binding activity (% of control) was 103%.

For `COc1ccc(C)cc1-n1nnnc1SCc1nc2ccccc2c(=O)[nH]1`, the GTP binding activity (% of control) was 98%.

As for `O=c1cc(O)c(-c2cccc(C(F)(F)F)c2)c(Cl)[nH]1`, the GTP binding activity (% of control) was 97%.

With `CC1=C(C(=O)N(C)C)C(c2ccccc2OC(F)F)NC(=O)N1` (centres undefined), the GTP binding activity (% of control) is 101%.

With `COc1ccc(/C=C/C(=O)Nc2cccnc2)cc1OC`, the GTP binding activity (% of control) was 98%.

Consider `COc1ccc(Br)cc1/C=N/Nc1ccc(Cl)c(C(=O)O)c1`, for which the GTP binding activity (% of control) is 93%.

In the case of `CC(C)(C)NC(=O)NC(=O)COC(=O)Cc1ccc(Cl)cc1Cl`, the GTP binding activity (% of control) is 101%.

Take `CC/C(O)=C1\C(=O)CC(C)(C)CC1=NCCc1nc2ccccc2[nH]1`: the GTP binding activity (% of control) is 106%.

Turning to `CSCC(NS(=O)(=O)c1ccc(C)cc1)C(=O)O` (centres undefined), the GTP binding activity (% of control) was 104%.

On to `CC1CCC2(CC1)NC(=O)N(Cc1nnc(-c3cccs3)o1)C2=O` (centres undefined), for which the GTP binding activity (% of control) is 94%.

Take `Cc1noc(C)c1CCC(=O)O`: the GTP binding activity (% of control) is 97%.

In the case of `O=C(CSc1ccsc1[N+](=O)[O-])N1CCCCC1`, the GTP binding activity (% of control) is 102%.

Take `O=C(O)/C=C/c1cn(Cc2ccccc2)nc1-c1cccs1`: the GTP binding activity (% of control) is 157% [activator] (active).

With `Cc1ccc(CCCOC(=O)C[N+]2(C)CCCCC2)cc1`, the GTP binding activity (% of control) was 100%.

As for `CCOc1ccc(N2CC(C(=O)NCCN3C(=O)S/C(=C\c4cccnc4)C3=O)CC2=O)cc1` (centres undefined), the GTP binding activity (% of control) is 95%.

Consider `COc1ccc(NC(=O)c2cc3nc(-c4ccccc4)cc(C)n3n2)cc1OC`, for which the GTP binding activity (% of control) was 78% (active).

On to `CCOc1ccc(NC(=O)NNC(=O)c2ccc(Cl)cc2Cl)cc1`, for which the GTP binding activity (% of control) is 96%.

Regarding `O=C(CSc1ccccc1)Nc1ccc(C(=O)Nc2cccc(O)c2)cc1`, the GTP binding activity (% of control) is 75% (active).

As to `O=C(CNC1CCCCC1)NCC1(c2ccccc2)CCCC1`, the GTP binding activity (% of control) was 98%.

Take `Cn1c(=NC(=O)c2ccc3c(c2)OCCO3)sc2cc(S(C)(=O)=O)ccc21`: the GTP binding activity (% of control) was 100%.

Consider `COc1ccc(C)cc1NC(=O)NCc1ccccn1`, for which the GTP binding activity (% of control) is 103%.

`Cc1nn(CC(=O)Nc2ccc3c(c2)OCO3)c(C)c1[N+](=O)[O-]`: the GTP binding activity (% of control) was 100%.

Turning to `CCN(CC)C(=O)CS(=O)CC(=O)Nc1cc(OCCOC)c(Cl)cc1Cl` (centres undefined), the GTP binding activity (% of control) is 103%.

On to `COc1ccc(NC(=O)c2ccccc2[N+](=O)[O-])cc1OC`, for which the GTP binding activity (% of control) was 105%.

For `O=C(O)/C=C/c1cn(-c2ccccc2)nc1-c1cccs1`, the GTP binding activity (% of control) is 94%.

With `CCC(CC)c1nnc(NC(=O)c2nn(C)c(=O)c3ccccc23)s1`, the GTP binding activity (% of control) is 96%.

In the case of `O=C(Nn1cnc2ccccc2c1=O)c1ccc([N+](=O)[O-])cc1Cl`, the GTP binding activity (% of control) is 96%.

For the molecule `CCOC(=O)N1CCN(Cc2nc(Cc3cccc(C(F)(F)F)c3)no2)CC1`, the GTP binding activity (% of control) is 99%.

Consider `COc1ccc(C2(CNC(=O)Cc3ccc(OC)c(OC)c3)CCCC2)cc1`, for which the GTP binding activity (% of control) is 97%.

As to `O=C(NCCCn1ccnc1)C(=O)c1cn(CC(=O)N2CCCCCC2)c2ccccc12`, the GTP binding activity (% of control) was 100%.

Regarding `COc1ccc(C)cc1NC(=S)Nc1ccccc1SC`, the GTP binding activity (% of control) was 100%.

Regarding `O=C1c2oc3ccc(Br)cc3c(=O)c2C(c2cccc(F)c2)N1CCO` (centres undefined), the GTP binding activity (% of control) is 123% [activator] (active).
